Screening results (PubChem)
Most compounds without a hit are left out; they make up all but 4.1% or so of the library.
hgDAF12 agonist: agonists of H. glycines DAF-12 nuclear receptor | activation, % at 6.8 µM | 1.8% of 370,000 active | HEK293 GAL4-hgDAF12 UAS-luciferase reporter, agonist luminescence; normalized to butyrate control | AID 687014;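 active = activation above a cutoff set at the mean of all screened compounds plus 3 SD, cut at about 10% in these data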;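 note: 0% = DMSO wells and 100% = sodium butyrate wells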
ssDAF-12 act: activates DAF-12 receptor from parasite S. stercoralis. HEK293 ssDAF-12/GRIP1 lit1-tk-luc reporter, luminescence; % of 3 µM dafachronic acid response. activation, % at 6.8 µM. 1% of 370,000 active;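 active = activation above the mean over all tested compounds plus 3 SD, cut at about 0.9% in these data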;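 note: 0% = DMSO-only wells and 100% = 3 µM delta7-dafachronic acid wells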
DAX1 inh-1: inhibits human nuclear receptor DAX1; P51843; HEK293 Gal4-DAX1 luciferase reporter, luminescence; inhibition, % at 6.75 µM; 0.99% of 340,000 active;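 active = inhibition above the mean over all tested compounds plus 3 SD, cut at about 4.2% in these data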;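 note: 0% = DAX1-transfected cells with DMSO and 100% = empty-vector control cells with DMSO; inhibition shows as a rise in luminescence from relieved DAX1 repression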
Target sequence (P51843 207-470 limits assumed): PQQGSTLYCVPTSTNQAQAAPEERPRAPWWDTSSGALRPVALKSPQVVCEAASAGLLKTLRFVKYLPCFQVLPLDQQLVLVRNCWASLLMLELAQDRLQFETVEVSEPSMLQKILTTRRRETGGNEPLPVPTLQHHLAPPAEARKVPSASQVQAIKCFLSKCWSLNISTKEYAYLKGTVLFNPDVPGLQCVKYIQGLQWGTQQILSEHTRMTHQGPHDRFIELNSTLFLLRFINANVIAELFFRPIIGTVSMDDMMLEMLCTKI
DAX1 inh-2: blocks DAX1 repression of SF-1 activated StAR promoter. 1.1% of 370,000 active. AID 652010. HEK293T StAR-luciferase reporter, SF-1/DAX-1 repression relief. inhibition, % at 6.8 µM;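 active = inhibition above the mean over all tested compounds plus 3 SD, cut at about 3.6% in these data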;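 note: 0% = DAX-1 cells with DMSO and 100% = cells lacking DAX-1 with DMSO; higher inhibition means more luminescence from relief of DAX-1 repression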
hcDAF-12 act: activators of H. contortus DAF-12 nuclear receptor; HEK293 hcDAF-12 lit1-tk-luc reporter, luminescence; 0% DMSO, 100% Δ7-dafachronic acid; activation, % at 6.8 µM; 1.4% of 370,000 active; AID 652067;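 active = activation above the mean of all tested compounds plus 3 SD, cut at about 5.5% in these data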;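 note: 100% = response to 3 µM Δ7-dafachronic acid high control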
Starred values were filed as active, the others as inactive.

Results for O=C(NCC1CCN(C(=O)C(=O)c2cccs2)CC1)c1ccc2ccccc2c1 ?
hgDAF12 agonist: 1; ssDAF-12 act: -2; DAX1 inh-2: -3; hcDAF-12 act: -3

What do the screens show for `COc1cccc(NC(=O)c2cnc[nH]2)c1`?
hgDAF12 agonist: 4; ssDAF-12 act: 0; DAX1 inh-1: 1; DAX1 inh-2: 1; hcDAF-12 act: 0

How did O=C(c1cccc(S(=O)(=O)NCc2ccccc2)c1)N1CCCC(C(F)(F)F)C1 (stereo unspecified) do in these assays?
hgDAF12 agonist: -3; ssDAF-12 act: -1; DAX1 inh-1: 0; DAX1 inh-2: -1; hcDAF-12 act: 0

What do the screens show for `CSCCC(NC(=O)COc1ccccc1)C(=O)N(C)Cc1ccc(Cl)cc1Cl` (stereo unspecified)?
hgDAF12 agonist: -2; ssDAF-12 act: -1; DAX1 inh-1: 0; DAX1 inh-2: -3; hcDAF-12 act: -1

What do the screens show for `c1ccc2nc3c(nc2c1)OCC1CCCCN31` (stereo unspecified)?
hgDAF12 agonist: 8; ssDAF-12 act: 1; DAX1 inh-1: 4; DAX1 inh-2: 1; hcDAF-12 act: 6.2*

What do the screens show for `Cc1cc(C)nc(NS(=O)(=O)c2ccc(NC(=O)c3ccc(O)cc3O)cc2)n1`?
hgDAF12 agonist: 0; ssDAF-12 act: 0; DAX1 inh-1: 1; DAX1 inh-2: 0; hcDAF-12 act: 5.7*

Results for C/C(=N\Nc1nc2ccccc2s1)c1ccc2c(c1)OCO2 ?
hgDAF12 agonist: 7; ssDAF-12 act: 0; DAX1 inh-1: 1; DAX1 inh-2: 1; hcDAF-12 act: 2

Results for Cc1ccc2c(c1)NC(=O)CC(c1ccccc1)=N2 ?
hgDAF12 agonist: 1; ssDAF-12 act: -1; DAX1 inh-1: 1; DAX1 inh-2: 1; hcDAF-12 act: -1

What do the screens show for `CCCc1ccc(S(=O)(=O)N2CCN(C(=O)CN3C(=O)NC(C)(C4CC4)C3=O)CC2)cc1` (stereo unspecified)?
hgDAF12 agonist: -2; ssDAF-12 act: -1; DAX1 inh-1: 4.3*; DAX1 inh-2: 1; hcDAF-12 act: 1

What do the screens show for `Cc1cc(Br)ccc1NC(=O)CN(C)C(=O)c1cccc(S(=O)(=O)N2CCN(C)CC2)c1`?
hgDAF12 agonist: 1; ssDAF-12 act: -1; DAX1 inh-1: 1; DAX1 inh-2: -1; hcDAF-12 act: 0

How did O=C(CN1C(=O)NC2(CCCCCC2)C1=O)c1ccc2c(c1)OCCO2 do in these assays?
hgDAF12 agonist: 11*; ssDAF-12 act: 0; DAX1 inh-1: 2; DAX1 inh-2: 2; hcDAF-12 act: 6.4*

What do the screens show for `Oc1[nH]c2ccccc2c1N=Nc1ccccc1Cl`?
hgDAF12 agonist: 7; ssDAF-12 act: 2.5*; DAX1 inh-1: 3; DAX1 inh-2: 2; hcDAF-12 act: 4

How did O=C1Cc2ccccc2C(=O)N1OCc1ccc(Cl)cc1 do in these assays?
hgDAF12 agonist: -1; ssDAF-12 act: 0.9*; DAX1 inh-1: -1; DAX1 inh-2: 0; hcDAF-12 act: 3

What do the screens show for `O=C(c1ccco1)N1CCN(C(=O)c2cc(Cl)nc3ccccc23)CC1`?
hgDAF12 agonist: 1; ssDAF-12 act: 1.2*; DAX1 inh-1: 0; DAX1 inh-2: 0; hcDAF-12 act: 2

What do the screens show for `O=C(O)c1ccc2c(c1)C(=O)N(CCc1c[nH]c3ccccc13)C2=O`?
hgDAF12 agonist: 3; ssDAF-12 act: 0; DAX1 inh-1: 1; DAX1 inh-2: 0; hcDAF-12 act: 5.8*

What do the screens show for `Cc1ccccc1OCc1nc2ccccc2c(=O)n1/N=C/c1c[nH]c2ccccc12`?
hgDAF12 agonist: 0; ssDAF-12 act: -1; DAX1 inh-1: -1; DAX1 inh-2: 1; hcDAF-12 act: 2

Results for COc1ccc(F)c(CN(C)CC2CCCN(CCc3ccc(F)cc3)C2)c1 (stereo unspecified) ?
hgDAF12 agonist: 0; ssDAF-12 act: -1; DAX1 inh-1: 4.5*; DAX1 inh-2: 0; hcDAF-12 act: 0

Results for CC1CC(C)CN(C(=O)c2cn(C)c3ccc(S(=O)(=O)N(C)C)cc3c2=O)C1 (stereo unspecified) ?
hgDAF12 agonist: -1; ssDAF-12 act: 0; DAX1 inh-1: 4.5*; DAX1 inh-2: -1; hcDAF-12 act: 0

Results for COc1ccc(Nc2ccc([N+](=O)[O-])cc2[N+](=O)[O-])cc1 ?
hgDAF12 agonist: -1; ssDAF-12 act: -2; DAX1 inh-1: 6.3*; DAX1 inh-2: 0; hcDAF-12 act: -1

How did CCC(CC)C(C(=O)NCc1ccccc1)N1CCN(c2cccc(C)c2C)CC1 (stereo unspecified) do in these assays?
hgDAF12 agonist: 2; ssDAF-12 act: -1; DAX1 inh-2: 2; hcDAF-12 act: 1

How did Cc1c(OCC(=O)N[C@H](C(=O)O)c2ccccc2)ccc2c3c(c(=O)oc12)CCCC3 do in these assays?
hgDAF12 agonist: -1; ssDAF-12 act: -1; DAX1 inh-1: 4.3*; DAX1 inh-2: 0; hcDAF-12 act: 0

Results for COC(=O)c1cc2c(c3c4ccccc4n(S(=O)(=O)c4ccccc4)c13)C(=O)N(Cc1ccc(C(F)(F)F)cc1)C2 ?
hgDAF12 agonist: 2; ssDAF-12 act: 0; DAX1 inh-2: 0; hcDAF-12 act: 1

How did Cc1nc2c(ccc3nc(NC(=O)C(c4ccccc4)c4ccccc4)sc32)s1 do in these assays?
hgDAF12 agonist: 0; ssDAF-12 act: 2.5*; DAX1 inh-1: -1; DAX1 inh-2: 0; hcDAF-12 act: 5

How did C/C(=N\O)C(C)(C)Nc1cccc(Br)c1 do in these assays?
hgDAF12 agonist: -2; ssDAF-12 act: -1; DAX1 inh-1: -1; DAX1 inh-2: 0; hcDAF-12 act: -1

Results for Cc1ccc(-c2cc(C(=O)NC3CCCC3)no2)cc1 ?
hgDAF12 agonist: 13*; ssDAF-12 act: 0; DAX1 inh-1: 1; DAX1 inh-2: 3; hcDAF-12 act: 2

What do the screens show for `CCCCOC(=O)c1ccc(NC(=O)c2c(N)n(C)c(=O)[nH]c2=O)cc1`?
hgDAF12 agonist: -2; ssDAF-12 act: -1; DAX1 inh-2: 0; hcDAF-12 act: -1

Results for Cc1ccc2c(c1)NC(=O)C(CC(=O)NCCCN1CCCCC1C)O2 (stereo unspecified) ?
hgDAF12 agonist: 2; ssDAF-12 act: -1; DAX1 inh-1: 1; DAX1 inh-2: -1; hcDAF-12 act: 3

Results for CCOC(=O)C1(CCCc2ccccc2)CCN(C(=O)c2ocnc2C)CC1 ?
hgDAF12 agonist: 0; ssDAF-12 act: -1; DAX1 inh-1: 0; DAX1 inh-2: 1; hcDAF-12 act: 1

How did COc1ccc(-n2c(SCC(=O)Nc3ccc(Oc4ccccc4)cc3)nnc2-c2ccc(C)cc2)cc1 do in these assays?
hgDAF12 agonist: -3; ssDAF-12 act: -1; DAX1 inh-2: 0; hcDAF-12 act: -1

How did O=C(NCC(=O)N1CCN(c2ccccc2)CC1)c1ccc(Cl)cc1 do in these assays?
hgDAF12 agonist: -3; ssDAF-12 act: -1; DAX1 inh-1: 4.9*; DAX1 inh-2: 0; hcDAF-12 act: -2

Results for CC(Cc1ccco1)NC(=O)c1cccc(S(=O)(=O)N(C)C)c1 (stereo unspecified) ?
hgDAF12 agonist: 12*; ssDAF-12 act: 0; DAX1 inh-1: 1; DAX1 inh-2: 1; hcDAF-12 act: 4
